Assay results from PubChem BioAssay (Tox21).
“And” between values parts separate entries of the source, which are not always exact repeats. Equal entries are not always repeated. Results filed as inconclusive are left out. Entries that show only a call come without a potency. A structure can be active in one record and inactive in another. The source made the active and inactive calls. Unless noted, calls follow the shape of the full dose curve.

Key:
[1] = Nuclear factor erythroid 2-related factor 2/antioxidant responsive element (Nrf2/ARE) small molecule agonists: qHTS cell viability counter screen in human keratinocytes (AID 1919968; active = well fitted curve in the direction sought with a large enough effect in the repeat runs; an effect the other way counts as inactive or inconclusive; also: nearly all actives have a fitted effect of over 55% in size; also: potency is read from the fitted curve at half-maximal effect)
Procedure, shortened: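 In human HaCaT keratinocytes stably expressing an ARE-driven luciferase, compound exposure lasted 23 h at 37 C under 5% CO2. Viable cells are quantified with a protease-based fluorogenic reagent (CellTiter-Fluor) read 1 h after addition.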

[2] = Nuclear factor erythroid 2-related factor 2/antioxidant responsive element (Nrf2/ARE) small molecule agonists: luciferase reporter gene qHTS assay in human keratinocytes (AID 1919969); also: nearly all actives have a fitted effect of over 35% in size; also: potency is read from the fitted curve at half-maximal effect
[3] = target: Gonadotropin-releasing hormone receptor (Homo sapiens) (UniProt P30968); assay: Human gonadotropin-releasing hormone receptor (GnRHR) small molecule agonists, calcium flux assay in GnRHR-HEK293 cells (AID 1920063); also: nearly all actives have a fitted effect of over 35% in size
Sequence of Gonadotropin-releasing hormone receptor (Homo sapiens) (P30968 whole entry, looked up): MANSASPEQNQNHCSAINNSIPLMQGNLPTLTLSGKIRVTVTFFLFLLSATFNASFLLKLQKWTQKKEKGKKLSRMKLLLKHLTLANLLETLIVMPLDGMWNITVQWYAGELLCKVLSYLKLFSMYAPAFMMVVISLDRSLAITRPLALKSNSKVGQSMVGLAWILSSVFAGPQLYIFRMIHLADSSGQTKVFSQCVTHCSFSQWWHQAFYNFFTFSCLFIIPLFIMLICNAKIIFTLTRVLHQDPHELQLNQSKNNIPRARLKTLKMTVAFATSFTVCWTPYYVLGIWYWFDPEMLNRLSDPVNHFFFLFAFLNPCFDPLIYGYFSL
Procedure, shortened: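 Intracellular calcium rise is the read-out: engineered human GnRHR HEK293 cells, dye-loaded, are exposed to DMSO-dissolved compounds and fluorescence at Ex/Em 480/540 is tracked for 3 min.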

[4] = target: KiSS-1 receptor (Homo sapiens) (UniProt Q969F8); assay: Human kisspeptin (KISS1R) small molecule agonists, calcium flux assay in KISS1R-HEK293 cells (AID 1920064; active = well fitted curve in the direction sought with a large enough effect in the repeat runs; an effect the other way counts as inactive or inconclusive)
Sequence of KiSS-1 receptor (Homo sapiens) (Q969F8 whole entry, looked up): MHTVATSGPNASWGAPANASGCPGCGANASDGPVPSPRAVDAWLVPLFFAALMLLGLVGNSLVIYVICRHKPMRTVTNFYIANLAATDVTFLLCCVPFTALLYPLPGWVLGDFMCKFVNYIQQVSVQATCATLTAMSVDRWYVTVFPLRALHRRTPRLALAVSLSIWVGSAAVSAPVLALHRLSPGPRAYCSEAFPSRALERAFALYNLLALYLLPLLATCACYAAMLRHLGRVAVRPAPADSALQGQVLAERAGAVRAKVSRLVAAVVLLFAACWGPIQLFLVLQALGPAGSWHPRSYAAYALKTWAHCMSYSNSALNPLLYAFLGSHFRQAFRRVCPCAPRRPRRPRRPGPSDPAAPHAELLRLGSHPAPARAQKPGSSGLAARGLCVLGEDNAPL
Procedure, shortened: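 Concentration-response testing used 15 concentrations in triplicate on human KISS1R-expressing HEK293 cells. Calcium-dependent fluorescence (Ex/Em 480/540) was followed kinetically for 3 min after compound transfer.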

[5] = G protein-coupled receptor (GPCR) small molecule agonists, calcium flux assay: HEK293 wild type cell line counter screen (AID 1920065)
Procedure, shortened: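 Fluorescence intensity signals activation. After overnight (18 h) culture and a 1 h calcium dye load at 37 C, compounds are added by pin tool and the plate read at 480/540 nm for 3 min in 1 s steps.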

[6] = p53 small molecule agonists, cell-based qHTS assay with human liver microsomes (AID 1963577);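 also: p53 response element beta-lactamase reporter cells with liver microsomes plus NADPH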
Procedure, shortened: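 HLM-supplemented p53RE-bla reporter assay: 16 h compound exposure at 37 C, microsomes and NADPH each 0.5 mg/mL final, read by fluorescence intensity.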

[7] = p53 small molecule agonists, cell-based qHTS assay with rat liver microsomes (AID 1963578)
Procedure, shortened: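 Quantitative HTS of the Tox21 10K library: p53RE-bla cells, rat liver microsomes plus NADPH at 0.5 mg/mL final each, 16 h at 37 C, beta-lactamase fluorescence detection.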

[8] = p53 small molecule agonists, cell-based qHTS assay with human liver microsomes: qHTS cell viability counter screen (AID 1963579); also: nearly all actives have a fitted effect of over 45% in size
Procedure, shortened: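 Viability of p53RE-bla cells is measured as CellTiter-Glo luminescence following a 16 h, 37 C incubation with compound, liver microsomes from human donors and NADPH.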

[9] = p53 small molecule agonists, cell-based qHTS assay with rat liver microsomes: qHTS cell viability counter screen (AID 1963580); also: nearly all actives have a fitted effect of over 45% in size; also: potency is read from the fitted curve at half-maximal effect
Procedure, shortened: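 Counter screen for cytotoxicity under metabolic activation: rat liver microsomes and NADPH, 0.5 mg/mL final each, added with compounds to p53RE-bla HCT-116 cells; 16 h at 37 C, then ATP luminescence read.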

[10] = p53 small molecule agonists, cell-based qHTS assay: qHTS cell viability counter screen (AID 1963581); also: nearly all actives have a fitted effect of over 45% in size
Procedure, shortened: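 Luminescence from CellTiter-Glo, reflecting ATP content, serves as the cytotoxicity measure; it is taken after the 2 h reporter substrate step in HCT-116 p53RE-bla cells dosed for 16 h at 37 C.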

[11] = p53 small molecule agonists, cell-based qHTS assay (AID 1963582; active = well fitted activation curve with a large enough effect in the signal ratio in the repeat runs, not every such curve was filed as active; the % refers to the signal ratio)
Procedure, shortened: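 After plating, p53RE-bla cells sat 5 h in the incubator; compounds or DMSO vehicle were pinned in; a 16 h incubation at 37 C followed; FRET substrate was added and, 2 h later at RT, fluorescence was measured.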

[12] = target: 5-hydroxytryptamine receptor 2A (Homo sapiens) (UniProt P28223); assay: 5-hydroxytryptamine receptor 2A (HTR2A) small molecule antagonists, cell-based qHTS assay (AID 1963586); also: nearly all actives have a fitted effect of over 45% in size
Sequence of 5-hydroxytryptamine receptor 2A (Homo sapiens) (P28223 whole entry, looked up): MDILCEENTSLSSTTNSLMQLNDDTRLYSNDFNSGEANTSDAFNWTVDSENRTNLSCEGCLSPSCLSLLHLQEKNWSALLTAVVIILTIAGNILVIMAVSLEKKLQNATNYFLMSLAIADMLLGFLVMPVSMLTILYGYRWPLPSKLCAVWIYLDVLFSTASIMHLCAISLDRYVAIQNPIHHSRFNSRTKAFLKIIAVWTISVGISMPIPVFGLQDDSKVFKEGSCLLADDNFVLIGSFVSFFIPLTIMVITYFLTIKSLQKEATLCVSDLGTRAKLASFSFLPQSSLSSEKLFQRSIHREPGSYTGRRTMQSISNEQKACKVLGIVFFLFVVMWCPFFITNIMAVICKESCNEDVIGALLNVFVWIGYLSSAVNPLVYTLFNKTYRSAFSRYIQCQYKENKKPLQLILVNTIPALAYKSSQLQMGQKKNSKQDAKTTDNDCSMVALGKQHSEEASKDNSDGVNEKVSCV
Procedure, shortened: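 CHO cells stably expressing human HTR2A were plated for 18 h at 37 C, then loaded with calcium dye for 1 h. Compounds were preincubated 5 min at room temperature before DOI (4 nM solution) was added. Kinetic fluorescence was read for 3 min.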

[13] = target: 5-hydroxytryptamine receptor 2A (Homo sapiens) (UniProt P28223); assay: 5-hydroxytryptamine receptor 2A (HTR2A) small molecule agonists, cell-based qHTS assay (AID 1963587); also: nearly all actives have a fitted effect of over 30% in size
Procedure, shortened: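 HTR2A-CHO cells, plated 18 h at 37 C/5% CO2, dye-loaded 1 h at 37 C; compounds in DMSO added by pin tool (agonist mode). Intracellular calcium flux read as kinetic fluorescence on FDSS over 2 min at 1 s intervals.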

[14] = target: Muscarinic acetylcholine receptor M1 (Homo sapiens) (UniProt P11229); assay: Cholinergic receptor muscarinic 1 (CHRM1) small molecule antagonists, cell-based qHTS assay (AID 1963588); also: nearly all actives have a fitted effect of over 40% in size; also: potency is read from the fitted curve at half-maximal effect
Sequence of Muscarinic acetylcholine receptor M1 (Homo sapiens) (P11229 whole entry, looked up): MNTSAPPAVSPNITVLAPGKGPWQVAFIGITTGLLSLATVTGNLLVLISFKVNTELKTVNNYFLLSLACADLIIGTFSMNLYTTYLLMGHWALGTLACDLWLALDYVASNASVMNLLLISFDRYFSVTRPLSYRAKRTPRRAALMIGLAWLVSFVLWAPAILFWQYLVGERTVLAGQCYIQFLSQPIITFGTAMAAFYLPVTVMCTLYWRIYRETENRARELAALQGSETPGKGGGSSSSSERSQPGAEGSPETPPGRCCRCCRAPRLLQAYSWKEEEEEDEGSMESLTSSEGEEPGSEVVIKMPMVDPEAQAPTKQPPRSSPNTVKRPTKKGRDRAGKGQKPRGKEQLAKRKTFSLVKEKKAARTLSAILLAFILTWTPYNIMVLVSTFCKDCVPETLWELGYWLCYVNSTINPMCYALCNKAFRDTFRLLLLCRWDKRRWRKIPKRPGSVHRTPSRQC
Procedure, shortened: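 Compounds were tested at 15 concentrations in three independent runs. Dye-loaded CHRM1-CHO cells were exposed 5 min at room temperature before stimulation by acetylcholine added at 50nM. Intracellular calcium was read kinetically on FDSS for 3 min.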

[15] = target: Muscarinic acetylcholine receptor M1 (Homo sapiens) (UniProt P11229); assay: Cholinergic receptor muscarinic 1 (CHRM1) small molecule agonists, cell-based qHTS assay (AID 1963589); also: nearly all actives have a fitted effect of over 35% in size
Procedure, shortened: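 Fluorescent calcium dye reports M1 activation in stably transfected CHO cells. Compounds, 15 concentrations, added after 1 h dye loading at 37 C; kinetic reading at 1 sec intervals.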

[16] = cAMP Responsive Elements (CRE) small molecule agonists, cell-based qHTS assay (AID 1963590)
Procedure, shortened: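 Compound exposure lasted 3 h at 37 C/5% CO2 in CRE-bla HEK 293T cells grown in assay medium with 10% dialyzed FBS and 25 mM HEPES. Reporter signal came from LiveBLAzer B/G FRET substrate, 2 h, room temperature.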

[17] = cAMP Responsive Elements (CRE) small molecule antagonists, cell-based qHTS assay (AID 1963591; active = well fitted inhibition curve with a large enough effect in the signal ratio in the repeat runs, not every such curve was filed as active; the % refers to the signal ratio)
Procedure, shortened: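 Stimulation used NKH477 at a final 0.25 uM for 3 h in compound-treated CRE-bla HEK293T cells, seeded 18 h beforehand. Reporter activity was measured with LiveBLAzer B/G FRET substrate after 2 h at room temperature.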

[18] = target: Beta-2 adrenergic receptor (Homo sapiens) (UniProt P07550); assay: Adrenergic beta2 receptor (ADRB2) small molecule antagonists, cell-based qHTS assay (AID 1963592); also: nearly all actives have a fitted effect of over 50% in size; also: potency is read from the fitted curve at half-maximal effect
Sequence of Beta-2 adrenergic receptor (Homo sapiens) (P07550 whole entry, looked up): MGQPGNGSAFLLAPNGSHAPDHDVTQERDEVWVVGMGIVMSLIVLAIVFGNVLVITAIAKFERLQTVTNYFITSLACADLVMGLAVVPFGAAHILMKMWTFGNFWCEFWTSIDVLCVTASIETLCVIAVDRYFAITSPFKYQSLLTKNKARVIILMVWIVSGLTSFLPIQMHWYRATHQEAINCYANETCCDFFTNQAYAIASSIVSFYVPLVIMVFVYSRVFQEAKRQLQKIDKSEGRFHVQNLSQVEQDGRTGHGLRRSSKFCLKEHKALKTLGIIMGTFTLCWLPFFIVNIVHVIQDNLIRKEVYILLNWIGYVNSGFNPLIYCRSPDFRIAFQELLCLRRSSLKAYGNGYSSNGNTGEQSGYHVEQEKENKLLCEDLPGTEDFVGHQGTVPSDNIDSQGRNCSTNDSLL
Procedure, shortened: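 Assay format: CHO-ADRB2 cells, 18-20hr seeding at 37C/5% CO2, then compound plus 1nM isoproterenol agonist mix for 0.5hr RT. Homogeneous time-resolved fluorescence cAMP detection after 1hr, expressed as 665/615 nm ratio.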

[19] = target: D(2) dopamine receptor (Homo sapiens) (UniProt P14416); assay: Dopamine D2 receptor (DRD2) small molecule antagonists, cell-based qHTS assay (AID 1963595; active = well fitted inhibition curve with a large enough effect in the signal ratio in the repeat runs, with a control signal flat; the % refers to the signal ratio)
Sequence of D(2) dopamine receptor (Homo sapiens) (P14416 whole entry, looked up): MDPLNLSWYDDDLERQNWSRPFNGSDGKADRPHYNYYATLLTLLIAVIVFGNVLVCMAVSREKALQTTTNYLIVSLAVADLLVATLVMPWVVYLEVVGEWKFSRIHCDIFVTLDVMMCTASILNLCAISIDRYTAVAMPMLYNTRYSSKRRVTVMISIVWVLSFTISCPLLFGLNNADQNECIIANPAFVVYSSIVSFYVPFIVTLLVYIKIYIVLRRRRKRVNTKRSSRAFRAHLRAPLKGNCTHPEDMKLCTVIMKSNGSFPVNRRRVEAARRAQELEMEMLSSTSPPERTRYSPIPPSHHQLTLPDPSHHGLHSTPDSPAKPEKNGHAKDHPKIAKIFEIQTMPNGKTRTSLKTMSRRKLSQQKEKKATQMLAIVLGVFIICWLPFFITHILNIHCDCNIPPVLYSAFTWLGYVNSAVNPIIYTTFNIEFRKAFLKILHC
Procedure, shortened: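 Antagonist mode in DRD2-HEK293 cells: after compound addition with 0.1 mM Ro20-1724, cells received quinpirole (12 nM) and NKH477 (200 nM) for 30 min at room temperature; HTRF cAMP read after 1 h detection.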

[20] = target: D(2) dopamine receptor (Homo sapiens) (UniProt P14416); assay: Dopamine D2 receptor (DRD2) small molecule agonists, cell-based qHTS assay (AID 1963594); also: nearly all actives have a fitted effect of over 35% in size
Procedure, shortened: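 HEK293 cells stably expressing DRD2 were cultured 24 h at 37 C, then given Ro20-1724 (0.1 mM final) and compounds for 10 min at room temperature. NKH477 (200nM) was then added for 30 min. cAMP was read by HTRF.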

Row | Structure (SMILES) | Potency [1] | Potency [2] | Potency [3] | Potency [4] | Potency [5] | Potency [6] | Potency [7] | Potency [8] | Potency [9] | Potency [10] | Potency [11] | Potency [12] | Potency [13] | Potency [14] | Potency [15] | Potency [16] | Potency [17] | Potency [18] | Potency [19] | Potency [20]
1 | Cn1cc(-c2ccccc2)c(=O)c(-c2cccc(C(F)(F)F)c2)c1 | inactive | inactive | inactive | inactive | inactive | inactive | inactive | inactive | inactive | inactive | inactive | inactive | inactive | inactive | inactive | inactive | inactive | 29.9 µM (active) and inactive | inactive | 
2 | CCCBr | inactive | inactive | inactive | inactive | inactive | inactive | inactive | inactive | inactive | inactive | inactive | inactive | inactive | inactive | inactive | inactive | inactive |  | inactive | inactive
3 | C=CCN1C[C@H](C)N([C@H](c2ccc(C(=O)N(CC)CC)cc2)c2cccc(OC)c2)C[C@H]1C | inactive | inactive | inactive | inactive | inactive | inactive | inactive | inactive | inactive | inactive | inactive | inactive | inactive | 2.59 µM (active) | inactive | inactive |  | inactive | inactive | inactive
4 | CN1CSC(=S)N(C)C1 | 2.72 µM (active) | 1.21 µM (active) and 2.43 µM (active) | inactive | inactive | inactive | inactive | inactive | inactive | 20.3 µM (active) | inactive | inactive | inactive | inactive | inactive | inactive | inactive |  | inactive | inactive | inactive
5 | Clc1cccc(C(Cl)(Cl)Cl)n1 | inactive | inactive | inactive | inactive | inactive | inactive | inactive | inactive | inactive | inactive | inactive | inactive | inactive | inactive | inactive | inactive | inactive |  | inactive | inactive
6 | CC(C)NC(C)C | inactive | inactive | inactive | inactive | inactive | inactive | inactive | inactive | inactive | inactive | inactive | inactive | inactive | inactive | inactive | inactive |  | inactive | inactive | inactive
7 | COC(=O)Cc1ccccc1 | inactive | inactive | inactive | inactive | inactive | inactive | inactive | inactive | inactive | inactive | inactive | inactive | inactive | inactive | inactive | inactive | inactive |  | inactive | inactive
8 | Nc1ccc(Cl)c(Cl)c1 | inactive | inactive | inactive | inactive | inactive | inactive | inactive | inactive | inactive | inactive | inactive | inactive | inactive | inactive | inactive | inactive | inactive |  | inactive | inactive
9 | CCC(=O)c1ccccc1 | inactive | inactive | inactive | inactive | inactive | inactive | inactive | inactive | inactive | inactive | inactive | inactive | inactive | inactive | inactive | inactive |  | inactive | inactive | inactive
10 | CCCN(CCC)c1c([N+](=O)[O-])cc(C(C)C)cc1[N+](=O)[O-] | inactive | 9.48 µM (active) and 15.4 µM (active) | inactive | inactive | inactive | inactive | inactive | inactive | inactive | inactive | inactive | inactive | inactive | inactive | inactive | inactive | inactive |  | inactive | inactive
11 | CNC(=S)S | inactive | inactive | inactive | inactive | inactive | inactive | inactive | inactive | inactive | inactive | inactive | inactive | inactive | inactive | inactive | inactive |  | inactive | inactive | inactive
12 | CC(C)=CC1C(C(=O)OCN2C(=O)C3=C(CCCC3)C2=O)C1(C)C (stereo not given) | inactive | 48.6 µM (active) and 26.6 µM (active) | inactive | inactive | inactive | inactive | inactive | inactive | inactive | inactive | inactive | inactive | inactive | 8.18 µM (active) | inactive |  | inactive | inactive |  | inactive
13 | S=C=S | inactive | inactive | inactive | inactive | inactive | inactive | inactive | inactive | inactive | inactive | inactive | inactive | inactive | inactive | inactive | inactive | inactive | inactive | inactive | inactive
14 | COCC(=O)N(c1c(C)cccc1C)C(C)C(=O)OC (stereo not given) | inactive | inactive | inactive | inactive | inactive | inactive | inactive | inactive | inactive | inactive | inactive | inactive | inactive | inactive | inactive | inactive |  | inactive | inactive | inactive
15 | ClCC(Cl)CCl | inactive | inactive | inactive | inactive | inactive | inactive | inactive | inactive | inactive | inactive | inactive | inactive | inactive | inactive | inactive | inactive | inactive |  | inactive | inactive
